# Laboratory results as given in the supplement of paper PMC10981050.
# “And” between values parts separate entries of the source, which are not always exact repeats. Identical values can stand only once. Counter-ions that a name gives are not always drawn.
# Assays:
# Experiment in all cases: cell viability relative to vehicle control; higher = less cytotoxic
# Details in all cases: 10 µM
# [1] = tested on: K562
# In short: (§1)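 Screening covered the Selleck bioactive, kinase and epigenetic probe libraries, less identity-inconsistent compounds, on CRISPR-edited mutant clones and isogenic wild-type clones of four leukaemia lines. Cells, at 2000 per well in 50 µL medium, received a single 10 µM acoustically dispensed dose. After 48 h the supernatant was removed and CellTiter-Glo luminescence was read. Viability was analysed in Genedata Screener as percent of the on-plate vehicle control.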
# [2] = tested on: MARIMO
# In short: as §1
# [3] = tested on: MOLM14
# In short: as §1
# [4] = tested on: OCI-AML2
# In short: as §1
Compound,cell viability ([1]; SRSF2 genotype: SRSF2 P95H/wt),cell viability ([1]; SRSF2 genotype: SRSF2 wt/wt) [%],cell viability ([2]; SRSF2 genotype: SRSF2 P95H/wt) [%],cell viability ([2]; SRSF2 genotype: SRSF2 wt/wt) [%],cell viability ([3]; SRSF2 genotype: SRSF2 P95H/wt) [%],cell viability ([3]; SRSF2 genotype: SRSF2 wt/wt) [%],cell viability ([4]; SRSF2 genotype: P95H/wt) [%],cell viability ([4]; SRSF2 genotype: wt/wt) [%]
CN1CCc2cc(Nc3ncc(C4CC4)c(NCCCNC(=O)C4CCC4)n3)ccc2C1,34.8% and 33.1%,55.2,3.21,1.31,0.63,0.39,1.22,4.15
CO[C@@H](C)Cn1c(=O)n(C)c2cnc3ccc(-c4cncc(C(C)(C)O)c4)cc3c21,34.4% and 40.7%,35,38.5,35.8,18.6,19.2,5.3,13.6
COC(=O)C1=C(C)NC(C)=C(C(=O)OC2CCCN(Cc3ccccc3)C2)C1c1cccc([N+](=O)[O-])c1 (stereo not given) [Benidipine hydrochloride],77.9% and 79.1%,71.8,76.6,84.7,86.3,79.2,81.5,85.9
CN(C)c1nc(N(C)C)nc(N(C)C)n1 [Altretamine (Hexalen)],99.3% and 102%,99.7,97.3,95.2,94,98.5,99.7,98.4
C[C@@H]1C(=O)O[C@H](C)[C@H]1C[C@@H](O)[C@](C)(O)[C@H]1CC[C@@]2(O)C3=CC(=O)[C@@H]4C[C@@H](O)[C@@H](O)C[C@]4(C)[C@H]3CC[C@]12C [Cyasterone],105% and 98%,105,95.2,98.3,114,105,105,98.2
c1coc(CNc2ncnc3[nH]cnc23)c1 [Kinetin (6-Furfuryladenine)],94.1% and 107%,104,100,113,98.4,105,116,97.6
COc1cc2ncnc(Nc3ccc(F)c(Cl)c3)c2cc1O,92.5% and 95.6%,102,102,101,81.9,101,90.2,94
CCOC(=O)C1=C(COCCN)NC(C)=C(C(=O)OC)C1c1ccccc1Cl (stereo not given) [Amlodipine (Norvasc)],83% and 92.4%,84.4,73.8,78.3,53.3,62.5,38.9,50
CN(C)C(=O)c1cc2cnc(Nc3ccc(N4CCNCC4)cn3)nc2n1C1CCCC1 [Ribociclib (LEE011)],96.4% and 111%,110,68,64.7,54.2,46,62,57
N=C(N)N [Guanidine (Aminoformamidine) HCl],94.2% and 97%,103,104,98.3,97,98.7,102,98.1
COc1cc2c(cc1O)C[C@H]1c3cc(O)c(OC)cc3CC[N+]1(C)C2 (stereo not given in full) [Phellodendrine chloride],92.6% and 101%,98.5,100,95.6,103,95.9,96.7,102
COc1ccc2cc3[n+](cc2c1OC)CCc1cc2c(cc1-3)OCO2 [Berberine chloride],66.5% and 69.6%,65.3,67.2,66.7,70.4,81.3,48.9,53.8
CC(=O)OC(C)(C)CCC(=O)[C@](C)(O)[C@H]1[C@H](O)C[C@@]2(C)[C@@H]3CC=C4[C@@H](C[C@H](O)[C@@H](O)C4(C)C)[C@]3(C)C(=O)C[C@]12C [Curcurbitacin IIA],67.7% and 75.2%,77.4,80.9,87.6,34.7,22.4,21.4,28.8
OC[C@H]1O[C@@](CO)(OC[C@@]2(O[C@H]3O[C@H](CO)[C@@H](O)[C@H](O)[C@H]3O)O[C@H](CO)[C@@H](O)[C@@H]2O)[C@@H](O)[C@@H]1O [1-Kestose],118% and 105%,110,105,99.2,99,110,106,112
Cc1ccc(N(CC2=NCCN2)c2cccc(O)c2)cc1 [Phentolamine Mesylate],93% and 101%,92.5,90.3,95.2,102,103,102,86.7
CCc1cccc(CC)c1NC(=O)N1Cc2[nH]nc(NC(=O)c3ccc(N4CCN(C)CC4)cc3)c2C1,29.9% and 41.4%,25.5,69.2,70.3,19.8,13.4,12.8,23.3
CC(C)C[C@@H](C=O)NC(=O)[C@H](CC(C)C)NC(=O)[C@H](CC(C)C)NC(=O)OCc1ccccc1,1.82% and 1.99%,1.37,0.54,1.13,0.49,0.53,0.36,0.41
CCCCNc1ncc(C(=O)NCc2ccc(-n3ccnc3)cc2)c(NC2CCC(O)CC2)n1 (stereo not given),84.4%,72.8,73,83.9,25.6,20.8,48.4,52.1
C=Cc1c(C)c2cc3nc(cc4[nH]c(cc5nc(cc1[nH]2)C(C)=C5CCC(=O)O)c(CCC(=O)OC)c4C)C1(C)C3=CC=C(C(=O)OC)C1C(=O)OC (stereo not given) [Verteporfin (Visudyne)],68.3% and 75.3%,70.6,87.7,85.2,80.2,59.8,69.7,77.9
CCN(CC)CCOC(=O)c1ccc(N)cc1 [Procaine (Novocaine) HCl],98.7% and 100%,95.9,109,112,98.6,99.7,93.2,110

Compound,cell viability ([1]; SRSF2 genotype: SRSF2 P95H/wt),cell viability ([1]; SRSF2 genotype: SRSF2 wt/wt) [%],cell viability ([2]; SRSF2 genotype: SRSF2 P95H/wt) [%],cell viability ([2]; SRSF2 genotype: SRSF2 wt/wt) [%],cell viability ([3]; SRSF2 genotype: SRSF2 P95H/wt) [%],cell viability ([3]; SRSF2 genotype: SRSF2 wt/wt) [%],cell viability ([4]; SRSF2 genotype: P95H/wt) [%],cell viability ([4]; SRSF2 genotype: wt/wt) [%]
CC(=O)O[C@H]1C(=O)[C@@]2(C)[C@H]([C@H](OC(=O)c3ccccc3)[C@]3(O)C[C@H](OC(=O)[C@H](O)[C@@H](NC(=O)c4ccccc4)c4ccccc4)C(C)=C1C3(C)C)[C@]1(OC(C)=O)CO[C@@H]1C[C@@H]2O [Paclitaxel (Taxol)],24.2% and 40.5%,35.7,7.78,4.98,9.66,2.55,7.7,12.1
Cc1c(C(=O)NN2CCCCC2)nn(-c2ccc(Cl)cc2Cl)c1-c1ccc(Cl)cc1,81.6% and 88%,74.5,93.7,93,88.5,87,91.8,90.9
O=C(NC[C@H]1CN(c2ccc(N3CCOCC3=O)cc2)C(=O)O1)c1ccc(Cl)s1 [Rivaroxaban (Xarelto)],87.3% and 85.4%,92.3,92.5,91.3,96.8,97.1,90.8,85.8
CCc1c(O)cc(O)c(C(=O)c2ccc(OCCN3CCOCC3)c(OC)c2)c1CC(=O)N(CCOC)CCOC,20.4% and 29.7%,25.7,29.3,25.4,2.57,2.85,19.3,21.8
C=C1C[C@@]23CC[C@H]4[C@@](C)(CCC[C@@]4(C)C(=O)O)[C@@H]2CC[C@@H]1C3 [Kaurenoic acid],105% and 103%,107,105,101,112,103,104,106
C[C@H](CCC(=O)O)[C@H]1CC[C@H]2[C@@H]3CC[C@@H]4C[C@H](O)CC[C@]4(C)[C@H]3CC[C@]12C [Lithocholic acid],102% and 101%,101,106,113,98.9,104,107,112
COc1ccccc1C(=O)Nc1cc2c(cc1N1CCCC1)n(C)c(=O)n2C,91.5% and 100%,92,84.1,95.3,79.4,83.4,63.5,69.2
O=C(O)CC1CC(c2ccccc2)=NO1 (stereo not given),108% and 104%,103,97,110,97.4,99.7,89.5,95.5
Cc1ccc(NS(=O)(=O)c2ccc3c(c2)C2C=CCC2C(c2ccc(C(=O)O)cc2)N3)cc1C (stereo not given),108% and 98.9%,110,102,101,106,104,103,117
COC(=O)C1=CO[C@@H](O)[C@@H]2C(CO)=CC[C@H]12 [Genipin],94.8% and 97.4%,95.1,71.1,85.7,78,90.4,26.4,41.1
O=c1cc(-c2ccccc2)oc2cc(O)c(O)c(O)c12 [Baicalein],81.4% and 80%,80.5,88.2,83.8,74.8,85.2,91.2,82.6
COc1cccc(Nc2c(C(N)=O)cnc3c(C)cc(S(=O)(=O)c4cccc(C(=O)N(C)C)c4)cc23)c1,109% and 106%,108,93.5,101,108,103,111,98.2
O=C1NC(=O)C(=Cc2ccc(-c3ccc(F)cc3)o2)S1 (stereo in doubt),102% and 101%,97.1,93.1,92.5,113,108,94.6,95.8
O=C(O)c1cc(=O)[nH]c(=O)[nH]1 [Orotic acid (6-Carboxyuracil)],104% and 95.1%,96.6,91.1,101,95.3,95.2,95.2,96.5
O=C1C[C@@H](c2ccc(O)cc2)Oc2cc(O)cc(O)c21 [Naringenin],99.2% and 105%,103,106,107,111,112,96.5,96.7
CS(=O)(=O)c1ccc(C2=C(c3ccccc3)C(=O)OC2)cc1 [Rofecoxib (Vioxx)],98.7% and 95.2%,93.5,98.6,104,94.7,101,87.8,98.8
COc1c(O)c(C)cc2c1C(=O)c1c(O)cccc1C2=O [Obtusifolin],103% and 105%,107,109,105,111,105,98.6,92.6
Nc1ccn([C@@H]2O[C@H](CO)[C@@H](O)C2(F)F)c(=O)n1 [Gemcitabine (Gemzar)],89% and 104%,101,21.3,24.4,4.86,1.1,7.55,8.99
COc1cc2oc(-c3ccc(O)cc3)cc(=O)c2c(O)c1[C@@H]1O[C@H](CO)[C@@H](O)[C@H](O)[C@H]1O[C@@H]1O[C@H](CO)[C@@H](O)[C@H](O)[C@H]1O [Spinosin],106%,104,106,101,106,104,99.2,100
COc1ccc(-c2ccc3c(N4CCOCC4)nc(N4C[C@@H](C)O[C@@H](C)C4)nc3n2)cc1CO,45.8% and 54.8%,46.6,60.9,50.6,37,29.8,33.4,34.5
